# Source: PubChem BioAssay (NCATS)
# Results filed as inconclusive are left out. Unmarked numbers belong to inactive results. The source made the active and inactive calls. Unless noted, calls come from the whole dose curve; as a rule, active = well fitted curve in the direction sought with a large enough effect; inconclusive = small, poorly fitted or top-dose-only effect, or another doubt; inactive = no such curve, though single readings can be large; an effect the other way counts as inactive or inconclusive.
# Target: Calcium and integrin-binding protein 1 (Homo sapiens) (UniProt Q99828)
# Sequence (Q99828 whole entry, looked up): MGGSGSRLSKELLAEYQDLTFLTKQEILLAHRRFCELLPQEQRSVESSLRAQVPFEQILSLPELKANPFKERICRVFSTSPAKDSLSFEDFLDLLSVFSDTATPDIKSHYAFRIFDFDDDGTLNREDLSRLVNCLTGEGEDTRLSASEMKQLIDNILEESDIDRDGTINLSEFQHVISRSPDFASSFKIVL
# Assay: Primary qHTS for Identification of Calcium Integrin Binding Protein 1 (CIB1) Competitor (AID 1508620);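 note: GST tagged CIB1 binding a fluorescein labelled alphaIIb integrin peptide tracer; top concentration of the series differs between compounds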
# Settings: CIB1-GST / FITC-alphaIIb peptide fluorescence polarization; series mostly up to 114 µM; activity change, negative = inhibition: at the top concentration
# In short: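 Fluorescence polarization competition: CIB1-GST (1 uM final) preincubated with compound 15 min at room temperature, then FITC-labeled alphaIIb peptide (100 nM final) added for another 15 min. Polarization read at Ex 480/Em 540.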
# % is set by controls: 0 for no effect and ±100 for the full control effect.
row,SMILES,"activity change, negative = inhibition"
1,O=C(C(Cc1cccc(C(F)(F)F)c1)NS(=O)(=O)c1cc(F)c2c(c1)CCNC2)N1CCCC1 (stereo not drawn),-10.2%
2,COc1ccc(C#Cc2ccc(C(=O)N3CCC[C@@H](O)C3)c(F)c2)cc1,4.38%
3,O=C1Nc2nc(-c3c(O)cccc3OCC3CC3)cc([C@@H]3CCCNC3)c2CO1,8.45%
4,COc1ccc(-c2cnc3c(-c4cccc5ncccc45)cnn3c2)cc1,2.23%
5,O=c1[nH]c([C@@H]2CCCN2)nc2c1oc1ccc(Cl)cc12,-2.34%
6,COc1ccccc1OCCNCC(O)CCOc1cccc2[nH]c3ccccc3c12 (stereo not drawn),4.79%
7,N#Cc1ccc2ncnc(NCCc3ccccc3)c2c1,1.5%
8,COc1ccccc1S(=O)(=O)Nc1ccc2c(c1)CN(C)C(=O)N2,-1.26%
9,CN(C)c1cccc(Oc2cnc(Nc3cccc(O)c3)nc2)c1,-1.83%
10,O=c1[nH]c2ccccc2n1CCN1CCN(c2cccc(C(F)(F)F)c2)CC1,-4%
11,CCCN(CCc1ccsc1)C1CCc2c(O)cccc2C1 (stereo not drawn),2.87%
12,Cn1nc(-c2ccc(C(F)(F)F)cc2)nc2c(=O)n(C)c(=O)nc1-2,-17.2%
13,Fc1ccc(-n2cc(CCCCN3CCC4(CC3)OCc3ccccc34)c3ccccc32)cc1,4.88%
14,O=S(=O)(N[C@H]1CCCC[C@@H]1N1CCOCC1)c1ccc(Cl)cc1,0.454%
15,COc1ccc2c(NC(=O)Nc3cccc(C(F)(F)F)n3)ccnc2c1,3.91%
16,O=C(Nc1nc2ccc([N+](=O)[O-])cc2s1)C1CCCCC1,-8.39%
17,O=C(NC1(c2ccccc2)CC1)c1c(CN2CCC(N3CCCCC3)CC2)c(-c2cccc(C(F)(F)F)c2)nc2cc(Br)ccc12,-1.03%
18,COc1ccc(C(=O)Nc2c(Cl)cncc2Cl)cc1OC1CCCC1,-9.04%
19,Fc1ccc(-c2nc(-c3ccccc3F)[nH]c2-c2ccncc2)cc1,0.374%
20,Nc1nccc(-c2c(-c3ccc(F)cc3)ncn2C2CCCCC2)n1,0.93%

row,SMILES,"activity change, negative = inhibition"
1,C#CCOc1ccc2c(c1)c(-c1ccc(C(C)C)cc1)nc(=O)n2C(C)C,0.289%
2,CC(C)Nc1nc(Nc2ccccc2)nc(-c2ccccc2)n1,5.25%
3,N#Cc1ccc(O[C@@H]2c3ccccc3C[C@H]2N2CCC[C@@H](N)C2)c(Cl)c1,1.1%
4,CC[C@H](C(=O)Nc1ccccc1N1CCCC1)c1ccccc1,-0.207%
5,O=C(NCC1CCN(Cc2cccc(Cl)c2)CC1)[C@@H]1CCCN(c2ncnc3c2nc2n3CCCC2)C1,4.3%
6,CN(C)Cc1ccc(-c2cnn3c(-c4cccc(NC(=O)c5cccc(C(F)(F)F)c5)c4)ccnc23)cc1,-13.7%
7,Cc1ccccc1CN1CCn2c1nc1c(c2=O)CN(Cc2ccccc2)CC1,-4.17%
8,Cc1ccc(C2(C(=O)N3CCC(n4nc(-c5ccccc5)oc4=O)CC3)CC2)cc1,-0.168%
9,O=C(NS(=O)(=O)c1ccc(Br)s1)c1ccc(Cl)cc1Cl,-3.96%
10,CC(C)c1cccc(C(C)C)c1NC(=O)Nc1ccc(Sc2ccc([N+](=O)[O-])cc2)cc1,2.54%
11,COc1cc(N(C)CCN(C)C)c(N)cc1Nc1nccc(-c2cn(C)c3ccccc23)n1,-6.46%
12,O=C(Nc1ccc2[nH]c(=O)oc2c1)C(=O)N1CCC(Cc2ccc(F)cc2)CC1,-3.94%
13,CCCCc1ccc(NS(=O)(=O)c2ccc(F)cc2)cc1,6.25%
14,Cc1cc(C)nc(SCC(=O)Nc2ncc(Cc3cccc4ccccc34)s2)n1,5.41%
15,CN1CCN(S(=O)(=O)c2ccc(-c3cnc(N)c(C(=O)Nc4cccnc4)n3)cc2)CC1,-2.16% [at 57.7 µM]
16,CC[N+]1(C/C2=C/CCCCCC2)CCC(NC(=O)C2c3cc(Cl)ccc3Oc3ccc(Cl)cc32)CC1 (stereo not drawn),5.72%
17,COCCN(C(=O)c1cc(OC)c(OC)c(OC)c1)c1nc(-c2ccccc2)cs1,-1.37%
18,CCOC(=O)N1CCC(CN(Cc2ccc(Cl)cc2)Cc2ccc([N+](=O)[O-])s2)C1 (stereo not drawn),0.203%
19,C#CC(=O)N(c1ccc(OC)cc1OC)C(C(=O)NCC(=O)OCC)c1cccs1 (stereo not drawn),2.77%

# Target: Cytochrome P450 2D6 (Homo sapiens) (UniProt P10635)
# Sequence (P10635 whole entry, looked up): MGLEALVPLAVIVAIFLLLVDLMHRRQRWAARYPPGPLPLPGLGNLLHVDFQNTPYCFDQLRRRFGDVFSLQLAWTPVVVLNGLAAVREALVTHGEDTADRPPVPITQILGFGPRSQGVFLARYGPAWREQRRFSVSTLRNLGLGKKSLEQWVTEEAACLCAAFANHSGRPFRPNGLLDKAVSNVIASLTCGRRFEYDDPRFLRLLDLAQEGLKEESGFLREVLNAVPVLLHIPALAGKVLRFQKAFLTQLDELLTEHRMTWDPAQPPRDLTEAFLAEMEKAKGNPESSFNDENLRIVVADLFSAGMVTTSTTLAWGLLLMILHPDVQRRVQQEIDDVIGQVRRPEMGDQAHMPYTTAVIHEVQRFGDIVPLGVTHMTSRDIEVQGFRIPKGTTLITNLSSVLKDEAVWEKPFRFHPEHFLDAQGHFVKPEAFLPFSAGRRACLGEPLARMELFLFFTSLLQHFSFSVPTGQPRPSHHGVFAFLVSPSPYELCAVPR
# Assay: Cytochrome P450 family 2 subfamily D member 6 (CYP2D6) small molecule antagonists: luciferase biochemical (cell-free) qHTS assay (AID 1645840; active = well fitted curve in the direction sought with a large enough effect in the repeat runs; an effect the other way counts as inactive or inconclusive; note: nearly all actives have a fitted effect of over 55% in size; note: potency is the fitted concentration of half-maximal effect)
# Settings: P450-Glo CYP2D6 enzyme, luciferin luminescence, 1 h; series mostly up to 57.4 µM; activity change, negative = inhibition: at the top concentration
# In short: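 P450-Glo CYP2D6 system: proluciferin substrate converted by enzyme to luciferin, read by luminescence proportional to activity. Enzyme-substrate mix with compound 10 min at room temperature, then NADPH regeneration 1 h before detection reagent.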
SMILES,Potency,"activity change, negative = inhibition"
O=C(C(Cc1cccc(C(F)(F)F)c1)NS(=O)(=O)c1cc(F)c2c(c1)CCNC2)N1CCCC1 (stereo not drawn),13.5 µM (active),–
COc1ccc(C#Cc2ccc(C(=O)N3CCC[C@@H](O)C3)c(F)c2)cc1,–,8.23%
O=C1Nc2nc(-c3c(O)cccc3OCC3CC3)cc([C@@H]3CCCNC3)c2CO1,19 µM (active),–
COc1ccc(-c2cnc3c(-c4cccc5ncccc45)cnn3c2)cc1,–,10.8%
O=c1[nH]c([C@@H]2CCCN2)nc2c1oc1ccc(Cl)cc12,–,28.2%
COc1ccccc1OCCNCC(O)CCOc1cccc2[nH]c3ccccc3c12 (stereo not drawn),0.301 µM (active),–
N#Cc1ccc2ncnc(NCCc3ccccc3)c2c1,15.1 µM (active),–
COc1ccccc1S(=O)(=O)Nc1ccc2c(c1)CN(C)C(=O)N2,–,-1.75%
CN(C)c1cccc(Oc2cnc(Nc3cccc(O)c3)nc2)c1,21.3 µM (active),–
O=c1[nH]c2ccccc2n1CCN1CCN(c2cccc(C(F)(F)F)c2)CC1,7.56 µM (active),–
CCCN(CCc1ccsc1)C1CCc2c(O)cccc2C1 (stereo not drawn),0.338 µM (active),–
Cn1nc(-c2ccc(C(F)(F)F)cc2)nc2c(=O)n(C)c(=O)nc1-2,0.239 µM (active),–
Fc1ccc(-n2cc(CCCCN3CCC4(CC3)OCc3ccccc34)c3ccccc32)cc1,0.601 µM (active),–
O=S(=O)(N[C@H]1CCCC[C@@H]1N1CCOCC1)c1ccc(Cl)cc1,5.35 µM (active),–
COc1ccc2c(NC(=O)Nc3cccc(C(F)(F)F)n3)ccnc2c1,–,-0.662%
O=C(Nc1nc2ccc([N+](=O)[O-])cc2s1)C1CCCCC1,1.9 µM (active),–
O=C(NC1(c2ccccc2)CC1)c1c(CN2CCC(N3CCCCC3)CC2)c(-c2cccc(C(F)(F)F)c2)nc2cc(Br)ccc12,4.77 µM (active),–
COc1ccc(C(=O)Nc2c(Cl)cncc2Cl)cc1OC1CCCC1,–,-7.1%
Fc1ccc(-c2nc(-c3ccccc3F)[nH]c2-c2ccncc2)cc1,1.2 µM (active),–
Nc1nccc(-c2c(-c3ccc(F)cc3)ncn2C2CCCCC2)n1,15.1 µM (active),–

SMILES,Potency,"activity change, negative = inhibition"
C#CCOc1ccc2c(c1)c(-c1ccc(C(C)C)cc1)nc(=O)n2C(C)C,23.9 µM (active),–
CC(C)Nc1nc(Nc2ccccc2)nc(-c2ccccc2)n1,–,4.51%
N#Cc1ccc(O[C@@H]2c3ccccc3C[C@H]2N2CCC[C@@H](N)C2)c(Cl)c1,0.169 µM (active),–
CC[C@H](C(=O)Nc1ccccc1N1CCCC1)c1ccccc1,9.52 µM (active),–
O=C(NCC1CCN(Cc2cccc(Cl)c2)CC1)[C@@H]1CCCN(c2ncnc3c2nc2n3CCCC2)C1,15.1 µM (active),–
CN(C)Cc1ccc(-c2cnn3c(-c4cccc(NC(=O)c5cccc(C(F)(F)F)c5)c4)ccnc23)cc1,13.5 µM (active),–
Cc1ccccc1CN1CCn2c1nc1c(c2=O)CN(Cc2ccccc2)CC1,13.5 µM (active),–
Cc1ccc(C2(C(=O)N3CCC(n4nc(-c5ccccc5)oc4=O)CC3)CC2)cc1,13.5 µM (active),–
O=C(NS(=O)(=O)c1ccc(Br)s1)c1ccc(Cl)cc1Cl,–,10.3%
CC(C)c1cccc(C(C)C)c1NC(=O)Nc1ccc(Sc2ccc([N+](=O)[O-])cc2)cc1,–,20.7%
COc1cc(N(C)CCN(C)C)c(N)cc1Nc1nccc(-c2cn(C)c3ccccc23)n1,19 µM (active),–
O=C(Nc1ccc2[nH]c(=O)oc2c1)C(=O)N1CCC(Cc2ccc(F)cc2)CC1,21.3 µM (active),–
CCCCc1ccc(NS(=O)(=O)c2ccc(F)cc2)cc1,9.52 µM (active),–
Cc1cc(C)nc(SCC(=O)Nc2ncc(Cc3cccc4ccccc34)s2)n1,–,-3.27%
CN1CCN(S(=O)(=O)c2ccc(-c3cnc(N)c(C(=O)Nc4cccnc4)n3)cc2)CC1,–,3.62%
CC[N+]1(C/C2=C/CCCCCC2)CCC(NC(=O)C2c3cc(Cl)ccc3Oc3ccc(Cl)cc32)CC1 (stereo not drawn),0.425 µM (active),–
COCCN(C(=O)c1cc(OC)c(OC)c(OC)c1)c1nc(-c2ccccc2)cs1,–,7.34%
CCOC(=O)N1CCC(CN(Cc2ccc(Cl)cc2)Cc2ccc([N+](=O)[O-])s2)C1 (stereo not drawn),3.01 µM (active),–
C#CC(=O)N(c1ccc(OC)cc1OC)C(C(=O)NCC(=O)OCC)c1cccs1 (stereo not drawn),12 µM (active),–
